In the library only some 18% were active in any assay of this set; here they are far more common.
TGFb SMAD3 inh – blocks TGF-b signaling. AID 588855. 410,000 tested, 1.2% active. HepG2 CAGA-GFP TGF-b/SMAD3 reporter, GFP fluorescence, 18 h; TGF-beta stimulated, 500 pg/mL final. Potency, µM (top dose mostly 46.1 µM), for the others: top-dose activity, negative = inhibition, actives largely listed as inhibitors; further: potency means the concentration at half of the fitted maximal effect; on the % scale 0 is the no-effect control and ±100 the full control effect; nearly all actives have a fitted effect of over 65% in size
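HEPG2 CAGA-GFP, 1000 cells/well; 2 h settle, 37 C; cpd via pin tool; TGF-b 500 pg/mL final; 18 h, 37 C; GFP imaging ex488/em500-530; %Activity normalised to -TGF-b and +DMSO controls; CRC fit, curve class.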
DT40 TDP1 no CPT – qHTS for Inhibitors of human tyrosyl-DNA phosphodiesterase 1 (TDP1): qHTS in cells in absence of CPT | DT40 Tdp1-/- hTDP1 cells, no CPT, ATP luminescence, 48 h | Potency, µM (top dose mostly 46.2 µM), for inactives: at the top dose activity change, negative = growth inhibition, usual class: inhibitors | AID 686978, 2013 | 420,000 tested, 15% active; further: potency means the concentration at half of the fitted maximal effect; on the % scale 0 is the no-effect control and ±100 the full control effect; nearly all actives have a fitted effect of over 55% in size
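Cells were dispensed at 400 per well, compounds added by pin tool, plates incubated ≥48 hr at 37 °C, then CellTiter-Glo added for 30 min at room temperature before luminescence reading. Line: DT40 Tdp1-/- complemented with hTDP1; camptothecin omitted.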
HepG2 viability – HepG2 cytotoxicity, counter-screen for TGF-b inhibitors; HepG2 CAGA-GFP viability, ATP luminescence, 18 h; Potency, µM (top dose mostly 46.1 µM), for inactives: top-dose activity change, negative = cytotoxicity, hits mostly cytotoxic; 410,000 tested, 0.76% active; AID 588856; further: potency means the concentration at half of the fitted maximal effect
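CellTiter-Glo luminescence gave cytotoxicity after 18 hours at 37 degrees C. The cells were HepG2 CAGA-GFP in 1% FBS DMEM, stimulated with 500 pg/mL TGF-beta after compound addition. %Activity was normalised to no-cell wells (complete cell-killing) and DMSO (no toxicity), and curves were fitted and classified.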
IL-1B inflam inh – inflammasome signaling inhibition, IL-1 beta readout; THP-1 LPS/ATP IL-1B secretion, AlphaLISA, 16 h; active compounds read low; activity change, % at 57.5 µM; 360,000 tested, 4.7% active; AID 743279; in the data active means activity change below about -50%; inconclusive means mostly about -30% to -49%; further: on the % scale 0 is the no-effect control and ±100 the full control effect
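THP-1 cells pretreated 1 hr with compounds (up to 57.5 uM final), then stimulated with LPS (250 ng/mL final) plus ATP (1.25 mM final); secreted IL-1B measured by AlphaLISA after 16 hr, decreased signal indicating inhibition.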
TDP1 block – TDP1 (human) enzyme inhibition; Potency, µM (highest dose often 130 µM), for inactives: at the top dose activity change, negative = inhibition, usual class: inhibitors; recombinant TDP1, AlphaScreen DNA substrate cleavage; 350,000 tested, 0.28% active; further: potency means the concentration at half of the fitted maximal effect; on the % scale 0 is the no-effect control and ±100 the full control effect; nearly all actives have a fitted effect of over 40% in size
Target sequence (Q9NUW8 whole entry, looked up): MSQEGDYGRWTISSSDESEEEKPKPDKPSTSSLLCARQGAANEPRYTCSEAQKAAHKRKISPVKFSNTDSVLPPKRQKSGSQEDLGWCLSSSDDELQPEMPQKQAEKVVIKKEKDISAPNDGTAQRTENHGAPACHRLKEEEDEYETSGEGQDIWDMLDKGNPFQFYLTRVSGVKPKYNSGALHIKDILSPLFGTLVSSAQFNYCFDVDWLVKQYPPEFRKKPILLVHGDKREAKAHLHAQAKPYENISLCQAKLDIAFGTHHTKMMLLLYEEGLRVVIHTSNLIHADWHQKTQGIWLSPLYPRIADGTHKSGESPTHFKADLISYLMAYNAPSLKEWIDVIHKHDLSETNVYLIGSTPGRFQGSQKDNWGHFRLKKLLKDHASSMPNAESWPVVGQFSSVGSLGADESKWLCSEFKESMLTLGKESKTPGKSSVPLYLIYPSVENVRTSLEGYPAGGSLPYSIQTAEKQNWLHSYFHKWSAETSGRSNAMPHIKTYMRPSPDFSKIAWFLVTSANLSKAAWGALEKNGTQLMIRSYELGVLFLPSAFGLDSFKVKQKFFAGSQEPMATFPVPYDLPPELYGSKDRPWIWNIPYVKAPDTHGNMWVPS
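Enzyme-compound mixtures sat 15 min at room temperature, followed by a 5 min reaction with 15 nM final substrate and 10 min with AlphaScreen beads. Recombinant human Tdp1 was used at 1 nM final.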
DT40 TDP1 CPT – growth inhibition of DT40 Tdp1-/-;hTDP1 cells with camptothecin (screen for TDP1 inhibitors); chicken DT40 Tdp1-/-;hTDP1 cells + 20 nM CPT, ATP luminescence, 48 h; Potency, µM (titrated, usually from 46.2 µM), for the others: at the top dose activity change, negative = growth inhibition, most hits filed as inhibitors; 420,000 tested, 12% active; further: potency means the concentration at half of the fitted maximal effect; on the % scale 0 is the no-effect control and ±100 the full control effect; nearly all actives have a fitted effect of over 55% in size
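Chicken DT40 Tdp1-/- cells stably complemented with human TDP1 were seeded at 400 cells/well in medium containing 20 nM camptothecin, exposed to pin-transferred compounds, and grown at 37 °C for at least 48 hr. Viability was read as ATP luminescence.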
* hit, by the source's call; ? = inconclusive; . = no result given. Unless noted, the call rests on the fitted dose curve; in most records, active means well fitted curve in the direction sought with a large enough effect; inconclusive means small, poorly fitted or top-dose-only effect, or another doubt; inactive means no such curve, though single readings can be large; an effect the other way counts as inactive or inconclusive.

SMILES | TGFb SMAD3 inh | DT40 TDP1 no CPT | HepG2 viability | IL-1B inflam inh | TDP1 block | DT40 TDP1 CPT
COC(=O)c1ccc(NC(=O)CC2C(=O)N(c3cccc(F)c3)C(=O)N2CC(C)C)cc1 (configuration not stated) | -3% | 13µM* | -7% | . | 4% | 21µM*
OCCN1CCN(CC(O)COc2ccc(C34CC5CC(CC(C5)C3)C4)cc2)CC1 (configuration not stated) | ? | 5.2µM* | 16µM* | -97* | 7% | 5.2µM*
C[C@H](NC(=O)c1nc[nH]c1C(=O)NC(c1ccccc1)c1ccccc1)C(=O)OC(C)(C)C | ? | ? | -77% | ? | 10% | -96%
Cc1cc([N+](=O)[O-])ccc1NC(=S)NC(=O)C(c1ccccc1)c1ccccc1 | ? | 16µM* | -4% | -2 | 11% | ?
O=C1CCSC2(C(=O)N(Cc3ccc(F)cc3)c3ccccc32)N1c1ccccc1 (configuration not stated) | ? | 8.2µM* | -48% | . | 4% | 7.3µM*
CC(Sc1nc2ncc(Cl)cc2[nH]1)C(=O)Nc1ccc(C(N)=O)cc1 (configuration not stated) | -12% | 8% | -15% | 31 | . | -3%
CCOC(=O)c1c(S(=O)(=O)N2CCCC(C(=O)NCc3cccc(OC)c3)C2)c(C)n(C)c1C (configuration not stated) | -15% | -29% | -14% | . | -1% | -29%
COC(=O)c1cc(OC)c(OC)cc1N1C(=O)CC(C)(C)CC1=O | -2% | 2% | -3% | 4 | . | 6%
COc1ccccc1C1CC(c2ccc(Br)cc2)=NN1C(=O)c1cccnc1 (configuration not stated) | -69% | 16µM* | 18% | -52* | 3% | 16µM*
CCOC(=O)c1cc(-c2ccc(OC)cc2)nn1Cc1ccccc1 | -12% | ? | -8% | . | -14% | -27%
CCN(CC)C(=O)COc1coc(CN2CCN(c3ccccc3)CC2)cc1=O | -6% | 24% | -32% | 3 | 1% | -3%
Cc1nc(-c2ccccc2)sc1-c1nc(-c2ccncc2)ncc1S(=O)(=O)c1ccccc1 | 10% | ? | -29% | -54* | 6% | ?
Cc1cc(F)ccc1S(=O)(=O)N1CCCOC1CNC(=O)C(=O)NCCc1ccco1 (configuration not stated) | -1% | -26% | -24% | 10 | . | -3%
Cc1cccc(C)c1NC(=O)CN(C)C(=O)C1CC1C (configuration not stated) | 9% | 5% | 2% | 5 | 0% | -3%
O=C(NCC1CCCO1)c1ccc(NC(=O)c2ccc([N+](=O)[O-])cc2)cc1 (configuration not stated) | 8% | -20% | 9% | 12 | . | -2%
COc1ccc(Cl)cc1NC(=O)CN1CCc2ccccc2C1 | -18% | -4% | -7% | -81* | -6% | -30%
COc1cc2c(cc1OC)CN(CC(=O)Nc1ccc(Cl)cc1Cl)CC2 | -4% | 21µM* | -34% | 12 | . | 21µM*
Cc1ccc(C(=O)CN2C(=O)c3ccccc3S2(=O)=O)cc1 | 2% | 7% | -22% | 13 | 0% | 28%
CC(=O)Nc1ccc(NC(=O)C2Cc3c(-c4cccc(NC(C)=O)c4)ccnc3O2)cc1 (configuration not stated) | 21% | -14% | 1% | -25 | . | -13%
NC(=S)N/N=C1\CCOc2ccc(F)cc21 | -18% | 16µM* | -3% | ? | 6% | ?
COc1ccc(C(=O)Nc2ccc(N3CCN(C)CC3)cc2)cc1OC | 1% | -29% | -2% | -81* | . | 5%
Cc1ccc(C(c2nnnn2C2CCCC2)N2c3ccccc3CC2C)cc1 (configuration not stated) | ? | 18µM* | -7% | 1 | 0% | ?
N/N=C/C(=N\Nc1ccc(Cl)cc1)C(=O)c1ccncc1 | 6% | -23% | -8% | -51* | . | 8%
COc1ccccc1-c1nnc(SCC(=O)Nc2c(Cl)cccc2Cl)o1 | 25% | 21µM* | -13% | -9 | -1% | 18µM*
CCOC(=O)C1CCCCN1C(=O)CCc1c(C)nc2cc(-c3ccccc3)nn2c1C (configuration not stated) | 1% | 4.1µM* | -2% | 38 | 3% | 3.7µM*
SMILES | TGFb SMAD3 inh | DT40 TDP1 no CPT | HepG2 viability | IL-1B inflam inh | TDP1 block | DT40 TDP1 CPT
Cc1cc(Cl)ccc1NC(=O)c1cccc(NC(=O)N2CCSc3ncccc32)c1 | -7% | 16µM* | -21% | . | 6% | ?
CCOC(=O)Cc1cc(=O)n2[nH]cc(-c3cccc(Br)c3)c2n1 | ? | 23µM* | -44% | 9 | 8% | ?
N/C(Cc1ccc([N+](=O)[O-])cc1)=N\OC(=O)c1ccc([N+](=O)[O-])cc1 | -4% | ? | -8% | ? | 9% | ?
COc1ccc(OC)c(CN2C(=O)CSCC2(C)C(=O)NCc2ccccc2)c1 (configuration not stated) | . | -26% | . | 11 | . | 20%
CCOC(=O)C1=CCN(S(=O)(=O)c2cccc(Cl)c2)C1c1cccc(F)c1 (configuration not stated) | ? | 21µM* | -43% | ? | . | 21µM*
CSc1ccc(CN2CCc3c([nH]c4ccccc34)C2)cc1 | ? | ? | -23% | -73* | . | -30%
CCCCNC(=S)N(CCCO)Cc1cc2cc3c(cc2[nH]c1=O)OCO3 | -2% | -13% | -7% | ? | . | -2%
CCN(CC)CCN(C(=O)c1cccc(N2C(=O)CCC2=O)c1)c1nc2cc3c(cc2s1)OCO3 | -11% | 1% | 7% | ? | -1% | 22%
Cc1sc2ncn(CC(=O)Nc3ccc(C(F)(F)F)cc3)c(=O)c2c1S(=O)(=O)N1CCN(C)CC1 | 28% | 1.3µM* | -27% | . | 6% | ?
O=C(NCCc1nnc2n1CCN(Cc1cc3ccccc3o1)CC2)c1ccoc1 | . | -14% | . | . | . | -14%
Cc1noc2ncnc(Nc3ccc(F)cc3)c12 | 2% | -10% | 2% | . | . | 0%
CN(CC(=O)Nc1ccc(Cl)c(C(F)(F)F)c1)C(=O)CNC(=O)C1CCCCC1 | -7% | 16µM* | -5% | 10 | 0% | ?
O=C(C(=O)N1CCN(c2ccccc2)CC1)c1ccco1 | . | 6% | . | 19 | . | 7%
Cc1cc(O)cc(=O)n1Cc1ccccc1 | 0% | -14% | -40% | 14 | . | -3%
CCOC(=O)c1ccc(NC(=S)N2CCN(CCNC3=CC(=O)CC(C)(C)C3)CC2)cc1 | 0% | -4% | -6% | -15 | 1% | 3%

High-throughput results from PubChem.
